Holding throughout (assay): DAPPL (digital affinity profiling via proximity ligation, sequencing); 10 mM Tris-HCl pH 7.5, 50 mM NaCl, 1 mM DTT, 4% glycerol, room temperature, 30 min; GST-TFs on glutathione beads, 16-mer random dsDNA library, 0.1% formaldehyde crosslink after washing; high values mean tight binding
Conditions in all cases: protein: recombinant; tags: N-terminal GST; dsDNA, one strand shown

One assay deals with T1, FLI1 (Homo sapiens, UniProt Q01543 1-452).
T1 sequence: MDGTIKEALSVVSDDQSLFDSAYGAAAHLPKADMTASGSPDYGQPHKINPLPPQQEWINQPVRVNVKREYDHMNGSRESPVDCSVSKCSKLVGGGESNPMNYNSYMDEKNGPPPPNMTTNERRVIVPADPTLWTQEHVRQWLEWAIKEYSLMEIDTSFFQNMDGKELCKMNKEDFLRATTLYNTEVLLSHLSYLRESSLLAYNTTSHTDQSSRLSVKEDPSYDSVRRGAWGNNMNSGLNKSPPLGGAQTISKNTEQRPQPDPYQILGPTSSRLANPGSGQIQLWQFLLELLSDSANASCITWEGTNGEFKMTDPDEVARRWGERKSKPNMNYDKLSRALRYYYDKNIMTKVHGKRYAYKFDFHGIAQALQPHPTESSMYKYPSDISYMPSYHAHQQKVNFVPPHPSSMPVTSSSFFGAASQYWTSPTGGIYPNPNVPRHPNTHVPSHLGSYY
The essentials:
(§1)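 Pools were built from human transcription factors expressed in yeast as GST fusions, captured on glutathione beads and DNA-barcoded, along with a tag-only sample. Incubation with 200 nmole of a 16-mer random double-stranded DNA library lasted 30 min at room temperature in Tris/NaCl/DTT/glycerol buffer, and was followed by washing, 0.1% formaldehyde crosslinking, proximity ligation, PCR amplification and Illumina NextSeq500 sequencing. Binding signal is the quotient of each hexamer's read frequency for a factor and its frequency for the tag-only sample.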

The target in the next assay is T2, ELK1 (Homo sapiens, UniProt P19419 1-428).
T2 sequence: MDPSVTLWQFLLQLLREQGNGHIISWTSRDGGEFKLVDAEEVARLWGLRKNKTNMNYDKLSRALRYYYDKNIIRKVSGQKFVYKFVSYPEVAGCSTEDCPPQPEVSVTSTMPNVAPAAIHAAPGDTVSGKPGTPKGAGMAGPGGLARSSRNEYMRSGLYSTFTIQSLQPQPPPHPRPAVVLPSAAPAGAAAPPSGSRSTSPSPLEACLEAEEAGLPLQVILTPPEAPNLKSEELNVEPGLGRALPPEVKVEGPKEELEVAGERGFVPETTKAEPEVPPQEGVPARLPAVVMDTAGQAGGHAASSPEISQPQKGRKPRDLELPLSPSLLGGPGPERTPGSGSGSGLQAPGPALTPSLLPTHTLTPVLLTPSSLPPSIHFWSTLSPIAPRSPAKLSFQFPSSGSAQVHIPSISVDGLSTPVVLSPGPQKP
In a few lines: as §1

For the next assay, the target named is T3, GABPA (Homo sapiens, UniProt Q06546 1-454).
T3 sequence: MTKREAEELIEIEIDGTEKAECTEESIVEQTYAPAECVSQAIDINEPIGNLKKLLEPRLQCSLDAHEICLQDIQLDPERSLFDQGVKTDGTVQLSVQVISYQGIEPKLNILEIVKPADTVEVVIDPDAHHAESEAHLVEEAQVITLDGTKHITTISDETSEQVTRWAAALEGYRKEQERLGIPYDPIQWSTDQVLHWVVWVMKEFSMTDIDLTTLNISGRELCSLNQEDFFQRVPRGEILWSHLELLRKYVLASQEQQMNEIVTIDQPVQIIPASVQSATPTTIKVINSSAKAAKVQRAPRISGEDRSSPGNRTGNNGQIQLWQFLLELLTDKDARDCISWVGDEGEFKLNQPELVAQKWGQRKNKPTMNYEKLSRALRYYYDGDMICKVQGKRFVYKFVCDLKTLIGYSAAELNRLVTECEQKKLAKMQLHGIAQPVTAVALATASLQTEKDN
In a few lines: as §1

In another assay the target is T4, ERG (Homo sapiens, UniProt P11308 1-479).
T4 sequence: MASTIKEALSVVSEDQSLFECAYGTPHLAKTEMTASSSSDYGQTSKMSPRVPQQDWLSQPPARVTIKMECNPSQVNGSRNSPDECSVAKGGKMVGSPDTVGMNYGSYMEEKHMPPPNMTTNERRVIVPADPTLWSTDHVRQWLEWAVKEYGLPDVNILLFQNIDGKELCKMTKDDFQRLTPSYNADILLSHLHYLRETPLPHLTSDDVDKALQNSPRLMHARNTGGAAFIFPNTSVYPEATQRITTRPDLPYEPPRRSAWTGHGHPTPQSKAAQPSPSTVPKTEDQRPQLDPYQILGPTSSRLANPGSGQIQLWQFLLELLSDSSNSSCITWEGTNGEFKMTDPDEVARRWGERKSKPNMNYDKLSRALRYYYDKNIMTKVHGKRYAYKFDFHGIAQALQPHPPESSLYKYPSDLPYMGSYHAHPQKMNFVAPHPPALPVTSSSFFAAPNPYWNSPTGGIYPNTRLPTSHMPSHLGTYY
The essentials:
as §1

The target in a further assay is ELF1 (Homo sapiens, UniProt P32519 1-619). In a few lines: as §1
Another assay deals with T5, EHF (Homo sapiens, UniProt Q9NZC4 1-300).
T5 sequence: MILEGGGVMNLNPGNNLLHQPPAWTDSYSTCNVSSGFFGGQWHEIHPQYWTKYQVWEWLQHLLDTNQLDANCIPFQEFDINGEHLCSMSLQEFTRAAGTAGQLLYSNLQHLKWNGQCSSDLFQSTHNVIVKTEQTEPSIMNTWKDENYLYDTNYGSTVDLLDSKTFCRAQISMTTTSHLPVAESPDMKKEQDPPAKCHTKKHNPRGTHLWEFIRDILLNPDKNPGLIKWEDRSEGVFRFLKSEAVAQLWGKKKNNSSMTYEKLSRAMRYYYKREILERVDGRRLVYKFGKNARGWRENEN
The essentials:
as §1

For the next assay, the target named is SPI1 (Homo sapiens, UniProt P17947 1-270). In a few lines: as §1
In the next assay the target is SPIB (Homo sapiens, UniProt Q01892 1-262). The essentials:
as §1

The target of a further assay is T6, ELK3 (Homo sapiens, UniProt P41970 1-407).
T6 sequence: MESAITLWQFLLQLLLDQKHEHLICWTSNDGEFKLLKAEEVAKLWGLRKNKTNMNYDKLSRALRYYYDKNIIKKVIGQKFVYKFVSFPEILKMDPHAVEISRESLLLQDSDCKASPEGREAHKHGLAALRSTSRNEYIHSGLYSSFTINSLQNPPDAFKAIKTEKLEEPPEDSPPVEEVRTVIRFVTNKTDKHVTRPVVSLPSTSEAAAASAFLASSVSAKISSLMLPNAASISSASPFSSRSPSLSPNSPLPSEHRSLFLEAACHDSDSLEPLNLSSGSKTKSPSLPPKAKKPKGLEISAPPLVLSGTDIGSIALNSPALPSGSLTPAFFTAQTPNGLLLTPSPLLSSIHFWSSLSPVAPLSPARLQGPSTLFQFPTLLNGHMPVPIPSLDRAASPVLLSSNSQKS
The essentials:
as §1

Here are results for seven sequences from paper PMC7862700, “An all-to-all approach to the identification of sequence-specific readers for epigenetic DNA modifications on cytosine”.

Chain of SPIB (Q01892 whole entry): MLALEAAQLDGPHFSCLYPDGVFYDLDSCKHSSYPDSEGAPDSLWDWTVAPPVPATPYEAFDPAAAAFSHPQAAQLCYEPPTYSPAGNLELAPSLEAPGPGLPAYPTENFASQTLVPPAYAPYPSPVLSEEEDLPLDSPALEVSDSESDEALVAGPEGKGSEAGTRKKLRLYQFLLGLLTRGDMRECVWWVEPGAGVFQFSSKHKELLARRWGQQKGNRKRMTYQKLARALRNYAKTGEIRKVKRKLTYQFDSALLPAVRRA
Chain of ELF1 (P32519 whole entry): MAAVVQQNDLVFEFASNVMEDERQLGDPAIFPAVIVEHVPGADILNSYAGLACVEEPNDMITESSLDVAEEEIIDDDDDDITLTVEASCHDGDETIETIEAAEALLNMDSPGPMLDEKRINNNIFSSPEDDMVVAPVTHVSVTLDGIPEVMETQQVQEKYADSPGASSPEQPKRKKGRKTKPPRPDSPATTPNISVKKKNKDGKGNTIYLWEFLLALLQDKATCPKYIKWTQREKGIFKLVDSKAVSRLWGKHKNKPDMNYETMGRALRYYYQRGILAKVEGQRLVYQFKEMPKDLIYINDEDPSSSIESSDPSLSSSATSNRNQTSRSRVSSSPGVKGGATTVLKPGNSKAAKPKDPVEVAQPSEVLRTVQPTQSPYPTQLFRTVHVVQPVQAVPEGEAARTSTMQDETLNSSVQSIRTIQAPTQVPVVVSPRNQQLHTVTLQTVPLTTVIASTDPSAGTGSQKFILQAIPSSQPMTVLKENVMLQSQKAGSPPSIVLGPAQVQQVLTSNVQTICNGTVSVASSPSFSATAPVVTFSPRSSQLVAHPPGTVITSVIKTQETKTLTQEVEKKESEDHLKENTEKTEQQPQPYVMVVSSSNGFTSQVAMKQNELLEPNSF

As for TGCAAT, the binding signal with FLI1 was 1.18 fold enrichment (6-mer frequency, TF over GST control); with ELK1, 1.21 fold enrichment (6-mer frequency, TF over GST control); in the assay with GABPA, 1.15 fold enrichment (6-mer frequency, TF over GST control); with ERG it was 1.09 fold enrichment (6-mer frequency, TF over GST control); in the assay with ELF1, 1.18 fold enrichment (6-mer frequency, TF over GST control); in the assay with EHF, 1.12 fold enrichment (6-mer frequency, TF over GST control). The binding signal is 1.19 fold enrichment (6-mer frequency, TF over GST control) with SPI1; 1.16 fold enrichment (6-mer frequency, TF over GST control) with SPIB; 1.19 fold enrichment (6-mer frequency, TF over GST control) with ELK3.

As for CCGATC, the binding signal in the assay with FLI1 is 1.38 fold enrichment (6-mer frequency, TF over GST control); in the assay with ELK1 it was 1.25 fold enrichment (6-mer frequency, TF over GST control); with GABPA, 1.21 fold enrichment (6-mer frequency, TF over GST control); with ERG, 1.24 fold enrichment (6-mer frequency, TF over GST control); in the assay with ELF1, 1.28 fold enrichment (6-mer frequency, TF over GST control); with EHF it was 1.24 fold enrichment (6-mer frequency, TF over GST control). Moreover, the binding signal is 1.18 fold enrichment (6-mer frequency, TF over GST control) with SPI1; 1.17 fold enrichment (6-mer frequency, TF over GST control) with SPIB; 1.17 fold enrichment (6-mer frequency, TF over GST control) with ELK3.

For ACCAAC, the binding signal in the assay with FLI1 was 1.19 fold enrichment (6-mer frequency, TF over GST control); with ELK1, 1.36 fold enrichment (6-mer frequency, TF over GST control); with GABPA, 1.23 fold enrichment (6-mer frequency, TF over GST control); with ERG it was 1.15 fold enrichment (6-mer frequency, TF over GST control); with ELF1, 1.24 fold enrichment (6-mer frequency, TF over GST control); in the assay with EHF, 1.18 fold enrichment (6-mer frequency, TF over GST control). For the same sequence, the binding signal is 1.19 fold enrichment (6-mer frequency, TF over GST control) with SPI1; 1.12 fold enrichment (6-mer frequency, TF over GST control) with SPIB; 1.18 fold enrichment (6-mer frequency, TF over GST control) in the assay with ELK3.

With CTTACA, the binding signal with FLI1 was 1.28 fold enrichment (6-mer frequency, TF over GST control); with ELK1, 1.3 fold enrichment (6-mer frequency, TF over GST control); with GABPA, 1.32 fold enrichment (6-mer frequency, TF over GST control); with ERG it was 1.21 fold enrichment (6-mer frequency, TF over GST control); with ELF1 it was 1.24 fold enrichment (6-mer frequency, TF over GST control); in the assay with EHF it was 1.33 fold enrichment (6-mer frequency, TF over GST control). In addition, the binding signal with SPI1 was 1.22 fold enrichment (6-mer frequency, TF over GST control); in the assay with SPIB it was 1.21 fold enrichment (6-mer frequency, TF over GST control); in the assay with ELK3, 1.24 fold enrichment (6-mer frequency, TF over GST control).

For the sequence ATAGTT, the binding signal in the assay with FLI1 is 1.18 fold enrichment (6-mer frequency, TF over GST control); with ELK1, 1.16 fold enrichment (6-mer frequency, TF over GST control); with GABPA, 1.16 fold enrichment (6-mer frequency, TF over GST control); in the assay with ERG it was 1.18 fold enrichment (6-mer frequency, TF over GST control); with ELF1, 1.16 fold enrichment (6-mer frequency, TF over GST control); with EHF, 1.18 fold enrichment (6-mer frequency, TF over GST control). Also, the binding signal with SPI1 is 1.11 fold enrichment (6-mer frequency, TF over GST control); with SPIB, 1.2 fold enrichment (6-mer frequency, TF over GST control); with ELK3, 1.11 fold enrichment (6-mer frequency, TF over GST control).

Turning to CACCCT, the binding signal is 1.21 fold enrichment (6-mer frequency, TF over GST control) with FLI1; 1.26 fold enrichment (6-mer frequency, TF over GST control) in the assay with ELK1; 1.18 fold enrichment (6-mer frequency, TF over GST control) in the assay with GABPA; 1.16 fold enrichment (6-mer frequency, TF over GST control) with ERG; 1.16 fold enrichment (6-mer frequency, TF over GST control) with ELF1; 1.02 fold enrichment (6-mer frequency, TF over GST control) with EHF. Moreover, the binding signal with SPI1 was 1.07 fold enrichment (6-mer frequency, TF over GST control); with SPIB, 1.16 fold enrichment (6-mer frequency, TF over GST control); with ELK3, 1.14 fold enrichment (6-mer frequency, TF over GST control).

On to CACACA, for which the binding signal with FLI1 was 1.17 fold enrichment (6-mer frequency, TF over GST control); with ELK1 it was 1.08 fold enrichment (6-mer frequency, TF over GST control); in the assay with GABPA, 1.14 fold enrichment (6-mer frequency, TF over GST control); with ERG, 1.15 fold enrichment (6-mer frequency, TF over GST control); in the assay with ELF1, 1.16 fold enrichment (6-mer frequency, TF over GST control); in the assay with EHF it was 1.19 fold enrichment (6-mer frequency, TF over GST control). Besides, the binding signal in the assay with SPI1 was 1.07 fold enrichment (6-mer frequency, TF over GST control); with SPIB, 1.17 fold enrichment (6-mer frequency, TF over GST control); in the assay with ELK3, 1.2 fold enrichment (6-mer frequency, TF over GST control).
